We go through nine compounds from PubChem BioAssay (NCI).

Each structure is given as a SMILES string. The panel holds about 83,000 compounds, 20% with a hit somewhere; the sample as a whole holds those more often.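 The endpoint reported here, percent growth, reads 100 for growth as untreated, 0 for no net growth and -100 for all cells dead.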 Unmarked numbers belong to inactive results. Activity calls are given as the source filed them. How the source made its calls: active means growth percent below 10; inactive means the rest.

Common to all, as to assay: NCI-60 one-dose screen, 48 h (100 = growth as untreated, 0 = no growth, -100 = all killed)
The test system of experiment [1] is SK-MEL-2 melanoma. The following applies: 10 µM unless noted.
The subject of experiment [2] is SN12C renal. The following applies: 10 µM unless noted.
Experiment [3] deals with UO-31 renal. Particulars: 10 µM unless noted.
For experiment [4], the system named is TK-10 renal. The following applies: 10 µM unless noted.
The subject of experiment [5] is ACHN renal. Particulars: 10 µM unless noted.
Experiment [6] deals with CAKI-1 renal. The following applies: 10 µM unless noted.
In experiment [7] the test system is A498 renal. The following applies: 10 µM unless noted.
Experiment [8] concerns MOLT-4 leukemia. Particulars: 10 µM unless noted.
The subject of experiment [9] is SR leukemia. The following applies: 10 µM unless noted.
For experiment [10], the system named is RPMI-8226 leukemia. Particulars: 10 µM unless noted.
For experiment [11], the system named is OVCAR-8 ovarian. The following applies: 10 µM unless noted.
Experiment [12] deals with OVCAR-5 ovarian. Particulars: 10 µM unless noted.
For experiment [13], the system named is OVCAR-4 ovarian. The following applies: 10 µM unless noted.
In experiment [14] the test system is SK-OV-3 ovarian. The following applies: 10 µM unless noted.
Experiment [15] concerns IGROV1 ovarian. Particulars: 10 µM unless noted.
For experiment [16], the system named is OVCAR-3 ovarian. Particulars: 10 µM unless noted.
The subject of experiment [17] is NCI/ADR-RES ovarian. Particulars: 10 µM unless noted.
The test system of experiment [18] is CCRF-CEM leukemia. Particulars: 10 µM unless noted.
The subject of experiment [19] is HS 578T breast. The following applies: 10 µM.
Experiment [20] relates to EKVX NSCLC. The following applies: 10 µM unless noted.

Regarding `CCC(=O)NC(O)C(Cl)(Cl)C(C)Cl` (configuration not stated), the growth in experiment [1] is 106%; in experiment [2], 98.8%; in experiment [3], 91.5%; in [4] it was 112%; in [5], 100%; in experiment [6] it was 99.4%. Also, the growth was 107% in experiment [7]; 108% in experiment [8]; 105% in [9]; 105% in [10]; 98.1% in experiment [11]; 105% in experiment [12]. The growth in experiment [13] was 109%; in [14], 107%; in experiment [15], 99.6%; in experiment [16] it was 105%; in [17], 96.3%.

For the compound `CC(=O)[C@H]1CC[C@H]2[C@@H]3CC[C@H]4CC=CC[C@]4(C)[C@H]3CC[C@]12C`, the growth is 79.9% in experiment [1]; 96.1% in [2]; 83.7% in experiment [3]; 85.9% in experiment [4]; 92.4% in experiment [5]; 72.9% in experiment [6]. The growth in [7] is 103%; in experiment [8], 83.9%; in experiment [9] it was 68.9%; in experiment [10] it was 65.5%; in experiment [11], 94.3%; in experiment [12] it was 87%. Further, the growth in experiment [13] was 89.9%; in experiment [14], 101%; in experiment [15] it was 93.9%; in experiment [16], 122%; in experiment [17], 98.9%.

Consider `O=NN(CC(=O)NNc1ccccc1)CC(=O)NNc1ccccc1`, for which the growth is 77.7% in experiment [1]; 87% in experiment [2]; 22% in experiment [3]; 84.3% in [4]; 46.4% in experiment [5]; 36% in experiment [6]. Also, the growth in experiment [7] was 107%; in experiment [18], 30.7%; in [8], 42.2%; in experiment [9], 74.3%; in experiment [10], 55.4%; in experiment [11] it was 67.7%. Further, the growth is 74.5% in experiment [12]; 70.8% in experiment [13]; 101% in [14]; 86.9% in experiment [16]; 94.2% in [19]; 40.7% in experiment [17].

Consider `CCCCCCCCCCCCCC[N+](C)(C)CCCCCCCCCCCCCC`, for which the growth is 67.6% in [1]; 67.6% in experiment [2]; 78% in experiment [3]; 48.3% in [4]; 57.1% in experiment [5]; 51.6% in experiment [6]. Moreover, the growth in experiment [7] was 102%; in experiment [8], 51.2%; in experiment [9], 35.7%; in [10], 12.6%; in [11], 49.6%; in experiment [12], 79.9%. The growth is 62% in [13]; 85.5% in experiment [14]; 9.59% (active) in [15]; 87.5% in [16]; 104% in experiment [17].

For `COC(=O)C1(C)COP(=O)(NC23CC4CC(CC(C4)C2)C3)OC1` (configuration not stated), the growth in experiment [20] was 98.4%; in experiment [2], 113%; in experiment [3], 87.2%; in [4], 96.7%; in experiment [5], 103%; in experiment [6] it was 103%. For the same compound, the growth in experiment [7] is 103%; in experiment [18], 98.2%; in experiment [8] it was 109%; in experiment [9], 114%; in [10], 95.6%; in experiment [11], 107%. For the same compound, the growth in experiment [12] was 113%; in [13], 97.7%; in experiment [14] it was 100%; in experiment [15], 106%; in experiment [16], 106%; in experiment [19], 102%. The growth in experiment [17] is 93.9%.

Take `Cc1cc(C)c([O-])c(CN(C)CCN(C)Cc2cc(C)cc(C)c2[O-])c1.O=C([O-])c1cccc(C(=O)[O-])n1.[Ti+4]`: the growth in experiment [20] was 27.1%; in experiment [2], 27.4%; in [3], -9.59% (active); in [4], -20.6% (active); in experiment [5] it was 19.4%; in [6], 24.6%. Also, the growth in experiment [7] was -86.2% (active); in experiment [18] it was -2.1% (active); in [8] it was -5% (active); in experiment [10] it was -25.9% (active); in experiment [11], 20.9%; in experiment [13], 22%. Besides, the growth in experiment [15] is 6.22% (active); in experiment [16], 9.53% (active); in [19] it was 0.477% (active); in experiment [17], 7.88% (active).

Turning to `O=C(C(Br)C(Br)c1ccccc1)C(Br)C(Br)c1ccccc1` (configuration not stated), the growth is -28.7% (active) in experiment [1]; -30.5% (active) in [2]; -96.6% (active) in experiment [3]; -87.9% (active) in [4]; -96% (active) in experiment [5]; 84.6% in experiment [7]. Besides, the growth in experiment [18] was -43.8% (active); in [8], -43.4% (active); in [9], -44.9% (active); in experiment [10] it was -36.6% (active); in experiment [11] it was -10.8% (active); in experiment [12] it was -57.4% (active). Also, the growth in experiment [13] is 34.9%; in experiment [14], 83.1%; in [15], -49.5% (active); in [16] it was -79.9% (active); in experiment [19], 39.4%; in experiment [17] it was 17.1%.

Consider `CCC1CCc2nc3sc(C(=O)Nc4cccc(F)c4)c(N)c3cc2C1` (configuration not stated), for which the growth was 63.3% in experiment [1]; 94.4% in experiment [2]; 67.2% in experiment [3]; 77% in [4]; 67.9% in experiment [5]; 50.5% in experiment [7]. The growth was 47.9% in experiment [18]; 37.5% in experiment [8]; 12.5% in experiment [9]; 44.9% in experiment [10]; 86.6% in experiment [11]; 90.5% in experiment [12]. The growth in [13] is 99.2%; in [15], 89.2%; in experiment [19], 79.5%; in [17], 61.8%.

Regarding `Cc1cccc(C(=O)O)n1`, the growth was 93.9% in experiment [20]; 102% in [2]; 72.3% in experiment [3]; 109% in [4]; 102% in [5]; 69.8% in experiment [6]. Further, the growth in experiment [7] is 116%; in experiment [18], 146%; in [8], 94.2%; in [9], 120%; in experiment [10], -8.6% (active); in experiment [11], 74.4%. Further, the growth in experiment [12] was 100%; in experiment [13] it was 101%; in experiment [14] it was 119%; in [15], 72%; in [16], 115%; in [19], 118%. Besides, the growth in experiment [17] is 107%.
